Experimental findings from PubChem BioAssay (NCI) are described below.

A short description of assay [1]: NCI Yeast Anticancer Drug Screen. Data for the rad50 strain (AID 155).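 Further: 0% = growth of vehicle-only cultures of the same strain.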 The conditions noted are these: S. cerevisiae rad50 strain growth inhibition, active compounds read high. In outline: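 Readout: growth inhibition relative to vehicle-treated cultures. Compound exposure was carried out in a genetically defined yeast strain deficient in DNA damage repair.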
Assay [2] in a line: NCI Yeast Anticancer Drug Screen. Data for the mec2-1 strain (AID 157). Particulars: S. cerevisiae mec2-1 strain, active compounds read high. In outline:
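Vehicle-treated cultures served as reference for growth inhibition of compound-exposed mec2-1 yeast.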

Assay [3] is described as follows: NCI Yeast Anticancer Drug Screen. Data for the sgs1 mgt1 strain (AID 161).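 Further: 0% = growth of cultures given vehicle only.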 Particulars: S. cerevisiae sgs1 mgt1 strain, active compounds read high. In outline: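 Genetically altered yeast, compound exposure, growth inhibition relative to vehicle.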
Assay [4] is described as follows: NCI Yeast Anticancer Drug Screen. Data for the cln2 rad14 strain (AID 165).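 Further: 0% = growth equal to vehicle treated cultures.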 Particulars: S. cerevisiae cln2 rad14 strain, active compounds read high. In outline: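 Each compound was tested on cln2 rad14 yeast. Inhibition of growth was calculated against vehicle-exposed controls.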
Assay [5] can be described thus: NCI Yeast Anticancer Drug Screen. Data for the bub3 strain (AID 167). Particulars: S. cerevisiae bub3 mutant strain, active compounds read high. Put shortly:
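Readout: yeast growth inhibition, expressed relative to vehicle-only wells. The test organism is a mutant strain from a panel with lesions in DNA repair or checkpoint genes.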

Assay [6] can be described thus: NCI Yeast Anticancer Drug Screen. Data for the mlh1 rad18 strain (AID 175). The conditions noted are these: S. cerevisiae mlh1 rad18 strain growth inhibition, active compounds read high. In outline: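 Vehicle-treated cultures served as the reference for growth inhibition in a yeast strain carrying DNA damage repair alterations exposed to each compound.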
Where [7] appears, read: at 5.0 µM (retest, dose inferred, filed as 0.5).
Setting [8] is: at 50.0 µM (retest, dose inferred, filed as 5.0).

Molecules are shown by their SMILES. This is part of a sample that, as a whole, favours compounds with a hit. Of some 79,000 tested, about 15% had one in any assay. Values without a mark were called inactive. Activity calls are given as the source filed them. No stated cut-off is given here; in the data, active means growth inhibition above about 70%; inactive means the rest.

Regarding `C1=NCCN=Cc2ccccc2NCCNc2ccccc21`, the growth inhibition in assay [1] (setting [7]) was 3%; in assay [1] (setting [8]) it was 2%; in assay [1] (at 50.0 µM) it was 55.2%; in assay [2] (setting [7]) it was 6%; in assay [2] (setting [8]), -20%; in assay [2] (at 50.0 µM), 58.6%. For the same molecule, the growth inhibition in assay [3] (setting [7]) was 4%; in assay [3] (setting [8]), 41%; in assay [3] (at 50.0 µM), 74.8% (active); in assay [4] (setting [7]), 15%; in assay [4] (setting [8]), 23%; in assay [4] (at 50.0 µM) it was 53.5%. For the same molecule, the growth inhibition was 6% in assay [5] (setting [7]); 6% in assay [5] (setting [8]); 43.5% in assay [5] (at 50.0 µM); -3% in assay [6] (setting [7]); -2% in assay [6] (setting [8]); 69% in assay [6] (at 50.0 µM).

As for `CC1=CC2C(O)(CC(CO)=CC3C4C(C)(C)C4(OC(=O)c4ccccc4)C(OC(=O)c4ccccc4)C(C)C32O)C1=O` (stereo not given), the growth inhibition in assay [1] (setting [7]) was 95% (active); in assay [1] (setting [8]), 96% (active); in assay [1] (at 50.0 µM), 90.3% (active); in assay [2] (setting [7]), 96% (active); in assay [2] (setting [8]), 98% (active); in assay [2] (at 50.0 µM), 91.7% (active). Further, the growth inhibition in assay [3] (setting [7]) was 96% (active); in assay [3] (setting [8]), 97% (active); in assay [3] (at 50.0 µM), 92% (active); in assay [4] (setting [7]), 73% (active); in assay [4] (setting [8]) it was 97% (active); in assay [4] (at 50.0 µM) it was 88.3% (active). Moreover, the growth inhibition was 95% (active) in assay [5] (setting [7]); 96% (active) in assay [5] (setting [8]); 89.2% (active) in assay [5] (at 50.0 µM); 97% (active) in assay [6] (setting [7]); 97% (active) in assay [6] (setting [8]); 88.6% (active) in assay [6] (at 50.0 µM).

`CCC(=O)OCN1C(=O)C=CC1=O`: the growth inhibition is 11% in assay [1] (setting [7]); 99% (active) in assay [1] (setting [8]); 99% (active) in assay [1] (at 50.0 µM); 3% in assay [2] (setting [7]); 100% (active) in assay [2] (setting [8]); 99.3% (active) in assay [2] (at 50.0 µM). In addition, the growth inhibition in assay [3] (setting [7]) is -4%; in assay [3] (setting [8]) it was 100% (active); in assay [3] (at 50.0 µM) it was 99.2% (active); in assay [4] (setting [7]), 14%; in assay [4] (setting [8]), 99% (active); in assay [4] (at 50.0 µM), 98.9% (active). Moreover, the growth inhibition in assay [5] (setting [7]) is 10%; in assay [5] (setting [8]), 100% (active); in assay [5] (at 50.0 µM), 99.3% (active); in assay [6] (setting [7]), 20%; in assay [6] (setting [8]) it was 99% (active); in assay [6] (at 50.0 µM) it was 99% (active).

Turning to `CCCC(O)C[N+](=O)[O-]` (stereo not given), the growth inhibition in assay [1] (setting [7]) is 6%; in assay [1] (setting [8]), 71% (active); in assay [1] (at 50.0 µM), 48.2%; in assay [2] (setting [7]) it was -1%; in assay [2] (setting [8]), 6%; in assay [2] (at 50.0 µM) it was 13.2%. In addition, the growth inhibition is -2% in assay [3] (setting [7]); 9% in assay [3] (setting [8]); 15.2% in assay [3] (at 50.0 µM); -1% in assay [4] (setting [7]); 1% in assay [4] (setting [8]); 4.5% in assay [4] (at 50.0 µM). The growth inhibition in assay [5] (setting [7]) is -1%; in assay [5] (setting [8]), 4%; in assay [5] (at 50.0 µM), 13.5%; in assay [6] (setting [7]), 0%; in assay [6] (setting [8]), 14%; in assay [6] (at 50.0 µM), 11.8%.

As to `Clc1ccc2c(NCCCCCCNc3ccnc4cc(Cl)ccc34)ccnc2c1`, the growth inhibition in assay [1] (setting [7]) was 2%; in assay [1] (setting [8]), 90% (active); in assay [1] (at 50.0 µM), 65.9%; in assay [2] (setting [7]), -3%; in assay [2] (setting [8]), 98% (active); in assay [2] (at 50.0 µM), 92.4% (active). Moreover, the growth inhibition in assay [3] (setting [7]) is -10%; in assay [3] (setting [8]), 95% (active); in assay [3] (at 50.0 µM), 87.5% (active); in assay [4] (setting [7]), -2%; in assay [4] (setting [8]) it was 75% (active); in assay [4] (at 50.0 µM), 72.4% (active). In addition, the growth inhibition in assay [5] (setting [7]) was -11%; in assay [5] (setting [8]), 92% (active); in assay [5] (at 50.0 µM), 81.1% (active); in assay [6] (setting [7]), 12%; in assay [6] (setting [8]), 97% (active); in assay [6] (at 50.0 µM), 95.8% (active).

Regarding `Cc1cccc(C)c1N1C(=O)C(=O)C(c2nc3ccccc3s2)/C(=N/NC(=O)c2ccccc2O)C1=O` (stereo not given), the growth inhibition in assay [1] (setting [7]) was 26%; in assay [1] (setting [8]), 26%; in assay [1] (at 50.0 µM) it was 71.9% (active); in assay [2] (setting [7]) it was 16%; in assay [2] (setting [8]), 16%; in assay [2] (at 50.0 µM) it was 56.2%. The growth inhibition is 26% in assay [3] (setting [7]); 26% in assay [3] (setting [8]); 48.9% in assay [3] (at 50.0 µM); 21% in assay [4] (setting [7]); 21% in assay [4] (setting [8]); 69.5% in assay [4] (at 50.0 µM). Moreover, the growth inhibition in assay [5] (setting [7]) was 19%; in assay [5] (setting [8]) it was 19%; in assay [5] (at 50.0 µM), 66%; in assay [6] (setting [7]), 34%; in assay [6] (setting [8]), 34%; in assay [6] (at 50.0 µM) it was 48.5%.

As to `Cn1cnc([N+](=O)[O-])c1Sc1nc2cccnc2s1`, the growth inhibition is 45% in assay [1] (setting [7]); 80% (active) in assay [1] (setting [8]); 79.5% (active) in assay [1] (at 50.0 µM); 34% in assay [2] (setting [7]); 77% (active) in assay [2] (setting [8]); 77.1% (active) in assay [2] (at 50.0 µM). The growth inhibition in assay [3] (setting [7]) is 40%; in assay [3] (setting [8]), 59%; in assay [3] (at 50.0 µM), 67.8%; in assay [4] (setting [7]), 29%; in assay [4] (setting [8]), 44%; in assay [4] (at 50.0 µM), 52%. For the same molecule, the growth inhibition was 38% in assay [5] (setting [7]); 68% in assay [5] (setting [8]); 71.8% (active) in assay [5] (at 50.0 µM); 54% in assay [6] (setting [7]); 90% (active) in assay [6] (setting [8]); 75.6% (active) in assay [6] (at 50.0 µM).

Regarding `COc1cc(C2=N/C(=C\c3ccccc3O)C(=O)O2)cc(OC)c1OC`, the growth inhibition in assay [1] (setting [7]) was -23%; in assay [1] (setting [8]) it was -22%; in assay [1] (at 50.0 µM) it was -9.9%; in assay [2] (setting [7]), -8%; in assay [2] (setting [8]), -21%; in assay [2] (at 50.0 µM), -27.1%. The growth inhibition in assay [3] (setting [7]) was -15%; in assay [3] (setting [8]) it was -6%; in assay [3] (at 50.0 µM), 4.05%; in assay [4] (setting [7]) it was 0%; in assay [4] (setting [8]), 2%; in assay [4] (at 50.0 µM), 8.7%. The growth inhibition in assay [5] (setting [7]) was -20%; in assay [5] (setting [8]) it was -23%; in assay [5] (at 50.0 µM), 10.8%; in assay [6] (setting [7]), -43%; in assay [6] (setting [8]), -47%; in assay [6] (at 50.0 µM), 0.65%.

In the case of `O=C(O)[C@@H]1CCCC[C@@H]1C(=O)N(C1CCCCC1)C1CCCCC1`, the growth inhibition in assay [1] (setting [7]) was -4%; in assay [1] (setting [8]), 79% (active); in assay [1] (at 50.0 µM) it was 45.1%; in assay [2] (setting [7]) it was -15%; in assay [2] (setting [8]), 86% (active); in assay [2] (at 50.0 µM) it was 14%. Further, the growth inhibition was 8% in assay [3] (setting [7]); 73% (active) in assay [3] (setting [8]); 59% in assay [3] (at 50.0 µM); -7% in assay [4] (setting [7]); 96% (active) in assay [4] (setting [8]); 28.6% in assay [4] (at 50.0 µM). The growth inhibition in assay [5] (setting [7]) was -5%; in assay [5] (setting [8]), 96% (active); in assay [5] (at 50.0 µM) it was 9.45%; in assay [6] (setting [7]) it was -39%; in assay [6] (setting [8]), 89% (active); in assay [6] (at 50.0 µM), 0.5%.

For `OCC(O)C(O)C(O)C(O)C(O)C(/C=N/Nc1ccccc1)=N/Nc1ccccc1` (stereo not given), the growth inhibition in assay [1] (setting [7]) is -1%; in assay [1] (setting [8]), 81% (active); in assay [1] (at 50.0 µM) it was 55.2%; in assay [2] (setting [7]) it was -2%; in assay [2] (setting [8]), 95% (active); in assay [2] (at 50.0 µM) it was 29.2%. Also, the growth inhibition in assay [3] (setting [7]) is 0%; in assay [3] (setting [8]), 50%; in assay [3] (at 50.0 µM), 35.2%; in assay [4] (setting [7]), 0%; in assay [4] (setting [8]) it was 71% (active); in assay [4] (at 50.0 µM), 31.1%. For the same molecule, the growth inhibition in assay [5] (setting [7]) is 18%; in assay [5] (setting [8]) it was 95% (active); in assay [5] (at 50.0 µM), 56%; in assay [6] (setting [7]), 8%; in assay [6] (setting [8]) it was 92% (active); in assay [6] (at 50.0 µM), 66.1%.
